The text below walks through data of PubChem BioAssay AID493169 (National Center for Advancing Translational Sciences (NCATS), 2011).

Structures are written as SMILES. Results filed as inconclusive are left out. Entries that show only a call come without a potency. Activity calls are given as the source filed them. Calls come from the whole dose curve; as a rule, active = well fitted inhibition curve with a large enough effect; inconclusive = small, poorly fitted or top-dose-only effect; inactive = flat fitted curve, though single readings scatter.
Potency is the fitted concentration of half-maximal effect.

The experiment is described as follows: CHOP2 Reporter Counterscreen Assay for Inhibitors of Ubiquitin-specific Protease USP2a.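 Note: activated enterokinase alone at 50 pM in a cell-free format rather than USP2a or CHOP2; nearly all actives have a fitted effect of over 55% in size.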 The conditions noted are these: purified enterokinase, fluorogenic substrate, 485/531 nm; series mostly up to 38.3 µM. In short, it runs like this:
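Cell-free counterscreen with pre-activated enterokinase alone (50 pM final) in 20mM Tris-HCl pH 8.0, 2mM CaCl2, 2mM beta-mercaptoethanol, 0.05% CHAPS; compound preincubation 30 min RT, reporter substrate 25nM final, fluorescence read after 10 min (Ex 485/Em 531).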
For the compound `CN1CCN(CCCCOc2ccc(F)cc2)CC1`, the Potency result was “inactive”. Regarding `CCCCCCCCCCOC(=O)Cn1c(COc2ccc(C)cc2)[n+](C)c2ccccc21`, the Potency is 5.62 µM (active). Under `COCCn1c(SCC(=O)Nc2cc(C)on2)nnc1-c1ccccc1` stands “inactive”; under `O=C(NC1CCCC1)C1C2C=CC(C2)C1C(=O)N1CCOCC1` (configuration not stated), “inactive”. Consider `O=C(CSc1nnnn1-c1ccc(F)cc1)c1ccc(O)c(O)c1`, for which the Potency was 12.6 µM (active). As to `Cc1ccc([C@@H]2CC=C(C(=O)O)[C@H](c3cccc(Cl)c3)N2S(=O)(=O)c2ccc(C)cc2)cc1`, the Potency entry is “inactive”. `CSc1cccc(NC(=O)c2ccccc2N(C)S(C)(=O)=O)c1`: the Potency result was “inactive”. As for `CCOc1ccccc1C(=O)N[C@H](C(=O)Nc1ccc(OC)c(S(=O)(=O)N2CCOCC2)c1)C(C)C`, the Potency entry is “inactive”. Take `CC1(C)CC(=O)C=C(NCc2cccs2)C1`: the Potency entry was “inactive”. In the case of `COC(=O)c1[nH]c(=O)c2ccccc2c1OCc1ccccc1` it was “inactive”; in that of `Cc1ccc(O)c(CC(C)C)n1`, “inactive”; in that of `Cc1ccc(C=Nc2ccccc2C(N)=O)cc1`, “inactive”. As to `COc1ccc(-c2noc(CSc3nnc(Cc4ccccc4)n3-c3ccc(Cl)cc3)n2)cc1`, the Potency result is “inactive”. Take `COc1ccccc1N1CCN(c2cc(C)nc3nc(C)nn23)CC1`: the Potency result was “inactive”. As to `C#CCOCCOCCOCCNc1nc(N2CCN(C(=O)CCCCCCCCCCNC(=O)Cn3cc(CCCCCN)nn3)CC2)nc(N2CCN(C(=O)CCCCCCCCCCNC(=O)Cn3cc(CCCCCN)nn3)CC2)n1`, the Potency is 10 µM (active). In the case of `Cc1cc(C(=O)NCc2ccco2)on1`, the Potency entry was “inactive”. In the case of `O=C1CC(Nc2ccc(N3CCOCC3)cc2)C(=O)N1c1cccc(C(F)(F)F)c1` (configuration not stated), the Potency result was “inactive”.
